According to the supplement of paper PMC10849652:
About 7,900 targets were measured; listed, in parts, are those with a hit and a random draw of the rest. About 0.6% of all pairs of compound and target were hits.

Tests used:
Assay in all cases: log2 fold change, soluble protein after heating vs DMSO (PISA); higher = thermal stabilisation; K562 cells, 10 uM, 30 min; active = over 0.2 and 3.5 SD of the protein, either way, in both replicates (recomputed)
[1] = compound: NC(=O)Nc1cc(-c2cccc(F)c2)sc1C(=O)N[C@H]1CCCNC1
Procedure, shortened: (§1)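 Soluble protein was defined as the supernatant after 21,000xg for 90 min. It came from K562 cells at 2×10^6 cells/mL given 10 μM compound for 30 min, heated in aliquots for 3 min across 48°C-58°C, pooled, and extracted in PBS with 0.5% NP-40 at 4°C, and was quantified by TMTpro 16plex LC-MS/MS with equalised channel sums. Thermal stability against control samples, from duplicates, is reported as log2 fold change.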

[2] = compound: NC(=O)c1cnc(N[C@@H]2CCCC[C@@H]2N)nc1Nc1cccc(-n2nccn2)c1
Procedure, shortened: as §1

[3] = compound: NC1(c2ccc(-c3nc4ccn5c(=O)[nH]nc5c4cc3-c3ccccc3)cc2)CCC1
Procedure, shortened: as §1

[4] = compound: NCC(=O)Nc1ccc(-n2nc(C(F)(F)F)cc2-c2ccc3c(ccc4ccccc43)c2)cc1
Procedure, shortened: as §1

[5] = compound: Nc1ccccc1NC(=O)c1ccc(CNC(=O)OCc2cccnc2)cc1 [entinostat]
Procedure, shortened: as §1

[6] = compound: O=C(CCCCCCC(=O)Nc1ccccc1)NO [vorinostat]
Procedure, shortened: as §1

[7] = compound: O=C(CCCCCCNC(=O)c1cnc(N(c2ccccc2)c2ccccc2Cl)nc1)NO [citarinostat]
Procedure, shortened: as §1

[8] = compound: O=C(O)c1ccc2c(c1)nc(Nc1cccc(Cl)c1)c1ccncc12 [silmitasertib]
Procedure, shortened: as §1

[9] = compound: O=C1NC(=O)C(c2cnc3ccccn23)=C1c1cn2c3c(cc(F)cc13)CN(C(=O)N1CCCCC1)CC2
Procedure, shortened: as §1

[10] = compound: c1cc(OCCN2CCCCC2)cc(-c2n[nH]c3ccc(-c4nnc[nH]4)cc23)c1
Procedure, shortened: as §1

Measured: log2 fold change

RETREG3 (UniProt Q86VR2)
inactive: [1] 0.046 | [2] -0.033 | [3] -0.047 | [4] 0.048 | [5] 0.007 | [6] -0.045 | [7] 0.003 | [8] 0.04 | [9] -0.086 | [10] -0.03

RPS25 (UniProt P62851)
inactive: [1] -0.043 | [2] 0.071 | [3] 0.192 | [4] 0.053 | [5] -0.072 | [6] 0.032 | [7] -0.066 | [8] -0.061 | [9] 0.107 | [10] -0.052

RPS6KA1 isoform 2 (UniProt Q15418)
Sequence of UniProt Q15418 (Q15418 whole entry, looked up): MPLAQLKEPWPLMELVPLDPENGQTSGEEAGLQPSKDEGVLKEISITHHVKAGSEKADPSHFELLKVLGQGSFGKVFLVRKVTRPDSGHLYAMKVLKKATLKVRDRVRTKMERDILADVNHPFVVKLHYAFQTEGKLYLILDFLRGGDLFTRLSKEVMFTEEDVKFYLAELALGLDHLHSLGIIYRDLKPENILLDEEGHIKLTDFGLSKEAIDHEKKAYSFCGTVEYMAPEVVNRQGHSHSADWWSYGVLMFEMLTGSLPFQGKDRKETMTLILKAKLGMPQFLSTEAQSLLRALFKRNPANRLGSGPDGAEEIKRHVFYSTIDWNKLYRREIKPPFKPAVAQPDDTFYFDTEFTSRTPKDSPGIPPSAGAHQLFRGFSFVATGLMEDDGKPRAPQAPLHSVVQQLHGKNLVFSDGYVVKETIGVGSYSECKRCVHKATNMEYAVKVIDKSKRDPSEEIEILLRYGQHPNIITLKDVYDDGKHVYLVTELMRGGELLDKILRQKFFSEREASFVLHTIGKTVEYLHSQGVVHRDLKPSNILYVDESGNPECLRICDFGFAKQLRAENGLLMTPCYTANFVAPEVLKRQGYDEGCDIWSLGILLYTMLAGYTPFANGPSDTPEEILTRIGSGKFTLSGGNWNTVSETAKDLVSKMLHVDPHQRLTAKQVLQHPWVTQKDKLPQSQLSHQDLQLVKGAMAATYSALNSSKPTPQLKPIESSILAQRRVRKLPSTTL
inactive: [1] -0.131 | [2] -0.242 | [3] -0.205 | [4] -0.096 | [5] 0.06 | [6] 0.109 | [7] 0.058 | [8] -0.08 | [9] -0.099 | [10] -0.32

RPS6KA2 isoform 2 (UniProt Q15349)
Sequence of UniProt Q15349 (Q15349 whole entry, looked up): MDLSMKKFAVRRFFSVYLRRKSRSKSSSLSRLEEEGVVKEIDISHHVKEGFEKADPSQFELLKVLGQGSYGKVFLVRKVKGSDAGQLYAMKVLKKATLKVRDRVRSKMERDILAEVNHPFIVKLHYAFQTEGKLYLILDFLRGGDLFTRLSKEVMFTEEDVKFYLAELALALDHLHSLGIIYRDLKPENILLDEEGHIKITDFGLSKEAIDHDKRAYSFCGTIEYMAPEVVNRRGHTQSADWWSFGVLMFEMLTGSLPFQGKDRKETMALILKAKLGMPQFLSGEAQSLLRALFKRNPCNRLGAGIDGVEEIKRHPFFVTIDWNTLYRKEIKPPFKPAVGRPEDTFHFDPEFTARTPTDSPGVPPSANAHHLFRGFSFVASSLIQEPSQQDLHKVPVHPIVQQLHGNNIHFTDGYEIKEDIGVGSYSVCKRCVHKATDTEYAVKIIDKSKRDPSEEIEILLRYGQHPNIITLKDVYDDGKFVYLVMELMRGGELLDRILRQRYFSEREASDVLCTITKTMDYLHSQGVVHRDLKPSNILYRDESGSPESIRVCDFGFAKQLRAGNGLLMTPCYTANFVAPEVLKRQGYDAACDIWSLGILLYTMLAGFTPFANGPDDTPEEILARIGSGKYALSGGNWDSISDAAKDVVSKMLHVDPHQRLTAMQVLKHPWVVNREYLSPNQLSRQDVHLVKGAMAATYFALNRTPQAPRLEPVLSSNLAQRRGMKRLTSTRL
inactive: [1] -0.129 | [2] -0.256 | [3] -0.269 | [4] -0.035 | [5] 0.067 | [6] 0.122 | [7] 0.106 | [8] -0.044 | [9] -0.056 | [10] -0.295

SETD3 (UniProt Q86TU7)
inactive: [1] -0.007 | [2] -0.019 | [3] -0.045 | [4] -0.002 | [5] -0.02 | [6] -0.035 | [7] -0.015 | [8] 0.007 | [9] -0.022 | [10] 0.031

SEC24A (UniProt O95486)
inactive: [1] -0.015 | [2] 0 | [3] -0.108 | [4] -0.016 | [5] 0.016 | [6] 0.078 | [7] 0 | [8] 0.02 | [9] -0.092 | [10] -0.013

RIPK1 (UniProt Q13546)
inactive: [1] 0.037 | [2] -0.06 | [3] -0.092 | [4] -0.009 | [5] 0.088 | [6] -0.014 | [7] -0.006 | [8] 0.025 | [9] 0.205 | [10] 0.047

RPS19 (UniProt P39019)
inactive: [1] -0.008 | [2] 0.075 | [3] 0.186 | [4] 0.079 | [5] -0.06 | [6] -0.007 | [7] -0.059 | [8] -0.014 | [9] 0.051 | [10] -0.107

RAVER1 (UniProt E9PAU2)
inactive: [1] -0.063 | [2] -0.35 | [3] -0.1 | [4] -0.32 | [5] 0.211 | [6] 0.207 | [7] 0.166 | [8] -0.022 | [9] -0.244 | [10] -0.088

RPS15 (UniProt P62841)
inactive: [1] 0.005 | [2] -0.13 | [3] 0.135 | [4] 0 | [5] -0.068 | [6] 0 | [7] -0.034 | [8] 0.02 | [9] 0.036 | [10] -0.144

SEPTIN5 (UniProt Q99719)
Sequence of UniProt Q99719 (Q99719 whole entry, looked up): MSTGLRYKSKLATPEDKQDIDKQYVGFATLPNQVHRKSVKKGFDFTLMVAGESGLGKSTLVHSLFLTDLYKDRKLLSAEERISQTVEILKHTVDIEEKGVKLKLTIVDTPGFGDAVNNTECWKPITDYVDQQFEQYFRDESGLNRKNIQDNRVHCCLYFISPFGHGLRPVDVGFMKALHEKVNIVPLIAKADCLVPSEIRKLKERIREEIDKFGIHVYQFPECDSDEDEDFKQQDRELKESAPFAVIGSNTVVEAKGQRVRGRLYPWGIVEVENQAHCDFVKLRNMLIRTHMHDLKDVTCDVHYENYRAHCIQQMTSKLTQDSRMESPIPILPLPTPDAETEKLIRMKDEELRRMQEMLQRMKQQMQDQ
inactive: [1] -0.005 | [2] -0.012 | [3] -0.011 | [4] -0.004 | [5] -0.017 | [6] -0.001 | [7] 0.059 | [8] -0.038 | [9] -0.013 | [10] -0.021

REEP4 (UniProt Q9H6H4)
inactive: [1] 0.002 | [2] -0.032 | [3] -0.012 | [4] 0.084 | [5] 0.027 | [6] 0.088 | [7] 0.048 | [8] 0.027 | [9] 0.097 | [10] -0.059

RPS2 (UniProt P15880)
inactive: [1] 0.035 | [2] 0.081 | [3] 0.195 | [4] 0.089 | [5] -0.036 | [6] 0.001 | [7] -0.079 | [8] 0.01 | [9] 0.086 | [10] -0.189

RNASET2 (UniProt O00584)
active: [3] -0.285
inactive: [1] -0.082 | [2] -0.114 | [4] -0.033 | [5] -0.012 | [6] -0.04 | [7] 0.074 | [8] -0.018 | [9] -0.048 | [10] -0.102

RAP1GDS1 isoform 5 (UniProt P52306)
Sequence of UniProt P52306 (P52306 whole entry, looked up): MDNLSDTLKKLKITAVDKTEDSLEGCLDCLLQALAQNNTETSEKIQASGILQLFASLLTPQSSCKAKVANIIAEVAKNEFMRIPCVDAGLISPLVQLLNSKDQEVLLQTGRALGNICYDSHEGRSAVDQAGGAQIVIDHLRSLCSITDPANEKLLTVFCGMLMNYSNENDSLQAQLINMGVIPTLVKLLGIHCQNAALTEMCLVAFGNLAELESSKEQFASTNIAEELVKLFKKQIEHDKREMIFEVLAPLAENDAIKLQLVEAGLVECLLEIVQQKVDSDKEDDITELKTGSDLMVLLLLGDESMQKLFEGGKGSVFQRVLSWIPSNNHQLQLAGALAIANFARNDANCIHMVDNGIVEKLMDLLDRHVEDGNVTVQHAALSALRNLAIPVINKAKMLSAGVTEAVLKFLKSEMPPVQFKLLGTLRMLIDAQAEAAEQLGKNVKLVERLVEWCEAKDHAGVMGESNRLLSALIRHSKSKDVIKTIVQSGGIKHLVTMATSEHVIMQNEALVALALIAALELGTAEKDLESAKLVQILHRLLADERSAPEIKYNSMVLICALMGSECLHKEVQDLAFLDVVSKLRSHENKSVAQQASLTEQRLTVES
inactive: [1] -0.059 | [2] -0.069 | [3] -0.181 | [4] -0.117 | [5] 0.027 | [6] 0.119 | [7] 0.2 | [8] 0.087 | [9] -0.049 | [10] -0.002

RNF187 (UniProt Q5TA31)
inactive: [1] 0.004 | [2] -0.056 | [3] -0.033 | [4] 0.07 | [5] -0.019 | [6] 0.095 | [7] 0.054 | [8] 0.012 | [9] -0.061 | [10] 0.035

RAB5IF isoform 5 (UniProt Q9BUV8)
inactive: [1] 0.008 | [2] 0.103 | [3] 0.003 | [4] -0.107 | [5] 0.007 | [6] -0.019 | [7] 0.225 | [8] -0.032 | [9] 0.168 | [10] 0.047

RPS14 (UniProt P62263)
inactive: [1] 0.056 | [2] 0.142 | [3] 0.149 | [4] 0.08 | [5] -0.033 | [6] -0.106 | [7] -0.089 | [8] -0.041 | [9] 0.209 | [10] -0.069

SCO2 (UniProt O43819)
inactive: [2] -0.078 | [3] 0.015 | [4] 0.006 | [5] -0.266 | [6] 0.011 | [7] -0.001 | [8] -0.078 | [9] -0.092 | [10] 0.118
active: [1] -0.598

RRS1 (UniProt Q15050)
inactive: [1] 0.06 | [2] 0.143 | [3] 0.233 | [4] 0.211 | [5] -0.087 | [6] -0.063 | [7] -0.081 | [8] 0.291 | [9] 0.438 | [10] -0.107

RTF2 (UniProt Q9BY42)
Sequence of UniProt Q9BY42 (Q9BY42 whole entry, looked up): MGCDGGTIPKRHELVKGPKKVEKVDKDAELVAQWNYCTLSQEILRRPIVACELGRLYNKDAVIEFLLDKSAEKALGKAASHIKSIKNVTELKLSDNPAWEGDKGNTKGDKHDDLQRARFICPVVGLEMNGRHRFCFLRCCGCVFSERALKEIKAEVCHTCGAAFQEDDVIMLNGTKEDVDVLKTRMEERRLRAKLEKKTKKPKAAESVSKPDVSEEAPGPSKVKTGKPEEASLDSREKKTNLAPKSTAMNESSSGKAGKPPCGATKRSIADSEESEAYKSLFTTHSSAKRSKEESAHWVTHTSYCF
inactive: [1] -0.134 | [2] 0.012 | [3] 0.124 | [4] -0.081 | [5] -0.023 | [6] -0.062 | [7] 0.133 | [8] 0.133 | [9] -0.189 | [10] 0.028

RUFY1 (UniProt Q96T51)
inactive: [1] 0.06 | [2] -0.057 | [3] -0.086 | [4] -0.101 | [5] 0.05 | [6] 0.031 | [7] 0.032 | [8] 0.11 | [9] 0.038 | [10] -0.037

SF3B5 (UniProt Q9BWJ5)
inactive: [1] 0.081 | [2] 0.043 | [3] -0.034 | [4] 0.038 | [5] 0.116 | [6] -0.004 | [7] -0.016 | [8] 0.016 | [9] -0.127 | [10] 0

SASH1 (UniProt O94885)
inactive: [1] -0.08 | [2] -0.06 | [3] -0.053 | [4] -0.147 | [5] 0.035 | [6] 0.077 | [7] 0.167 | [8] 0.033 | [9] 0.008 | [10] -0.218

SERPINA7 (UniProt P05543)
inactive: [1] -0.062 | [2] 0.132 | [3] 0.234 | [4] -0.075 | [5] -0.084 | [6] -0.164 | [7] -0.011 | [8] 0.091 | [9] 0.089 | [10] 0.367

RBIS (UniProt Q8N0T1)
Sequence of UniProt Q8N0T1 (Q8N0T1 whole entry, looked up): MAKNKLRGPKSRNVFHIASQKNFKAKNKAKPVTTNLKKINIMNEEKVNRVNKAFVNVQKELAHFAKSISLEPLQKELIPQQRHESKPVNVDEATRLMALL
inactive: [1] -0.021 | [2] -0.029 | [3] 0.02 | [4] 0.02 | [5] 0.019 | [6] 0.014 | [7] 0.092 | [8] -0.009 | [9] -0.002 | [10] -0.078

RPRD1B (UniProt Q9NQG5)
active: [9] -0.346
inactive: [1] -0.058 | [2] -0.03 | [3] -0.087 | [4] -0.081 | [5] 0.051 | [6] 0.049 | [7] 0.029 | [8] 0.031 | [10] -0.049

RBBP6 (UniProt Q7Z6E9)
Sequence of UniProt Q7Z6E9 (Q7Z6E9 whole entry, looked up): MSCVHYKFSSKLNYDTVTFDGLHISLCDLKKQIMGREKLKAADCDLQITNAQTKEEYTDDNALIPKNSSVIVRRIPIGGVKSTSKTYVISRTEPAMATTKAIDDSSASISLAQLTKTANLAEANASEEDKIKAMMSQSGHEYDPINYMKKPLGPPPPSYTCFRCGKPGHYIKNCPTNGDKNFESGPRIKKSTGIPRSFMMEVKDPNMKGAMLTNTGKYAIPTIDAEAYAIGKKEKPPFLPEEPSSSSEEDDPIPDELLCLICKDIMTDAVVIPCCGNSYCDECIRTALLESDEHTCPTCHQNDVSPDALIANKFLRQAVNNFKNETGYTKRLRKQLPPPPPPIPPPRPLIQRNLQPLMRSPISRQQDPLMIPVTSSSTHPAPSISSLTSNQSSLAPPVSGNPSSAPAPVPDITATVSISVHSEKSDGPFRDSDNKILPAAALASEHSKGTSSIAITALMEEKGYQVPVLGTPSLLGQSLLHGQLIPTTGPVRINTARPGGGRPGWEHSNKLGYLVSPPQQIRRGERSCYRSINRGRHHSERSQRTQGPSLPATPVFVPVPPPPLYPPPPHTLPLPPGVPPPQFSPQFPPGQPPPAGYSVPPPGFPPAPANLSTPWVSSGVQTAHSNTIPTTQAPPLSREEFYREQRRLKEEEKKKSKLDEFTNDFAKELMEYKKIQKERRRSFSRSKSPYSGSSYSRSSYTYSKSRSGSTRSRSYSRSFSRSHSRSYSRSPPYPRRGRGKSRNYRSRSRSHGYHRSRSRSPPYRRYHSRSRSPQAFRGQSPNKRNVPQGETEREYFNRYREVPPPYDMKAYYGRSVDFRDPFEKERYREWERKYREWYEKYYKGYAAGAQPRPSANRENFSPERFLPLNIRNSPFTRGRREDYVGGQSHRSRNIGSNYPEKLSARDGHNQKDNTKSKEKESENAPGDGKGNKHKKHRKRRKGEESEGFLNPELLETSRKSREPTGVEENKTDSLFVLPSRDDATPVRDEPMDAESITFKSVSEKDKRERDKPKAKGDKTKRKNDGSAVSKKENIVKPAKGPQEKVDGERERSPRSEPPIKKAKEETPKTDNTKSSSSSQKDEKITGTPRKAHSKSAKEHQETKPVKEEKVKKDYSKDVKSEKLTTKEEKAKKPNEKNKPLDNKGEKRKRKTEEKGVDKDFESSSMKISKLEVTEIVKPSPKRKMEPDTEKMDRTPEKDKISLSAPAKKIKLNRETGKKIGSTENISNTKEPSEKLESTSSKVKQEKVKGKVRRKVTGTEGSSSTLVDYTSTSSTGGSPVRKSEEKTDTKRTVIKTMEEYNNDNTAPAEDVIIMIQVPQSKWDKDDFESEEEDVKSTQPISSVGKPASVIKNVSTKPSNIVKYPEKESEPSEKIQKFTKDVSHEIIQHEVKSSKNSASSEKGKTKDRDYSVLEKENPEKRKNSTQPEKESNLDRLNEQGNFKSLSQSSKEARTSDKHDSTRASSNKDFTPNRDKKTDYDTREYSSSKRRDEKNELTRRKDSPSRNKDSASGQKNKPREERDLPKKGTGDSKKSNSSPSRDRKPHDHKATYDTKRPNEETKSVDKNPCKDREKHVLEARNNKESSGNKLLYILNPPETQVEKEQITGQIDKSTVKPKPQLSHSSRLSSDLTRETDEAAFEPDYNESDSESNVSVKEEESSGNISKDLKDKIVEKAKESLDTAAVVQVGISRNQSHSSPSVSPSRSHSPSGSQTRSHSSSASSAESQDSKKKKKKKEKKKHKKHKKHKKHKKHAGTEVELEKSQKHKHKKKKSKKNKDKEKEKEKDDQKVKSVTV
inactive: [1] 0.028 | [2] -0.107 | [3] 0.089 | [4] -0.017 | [5] -0.011 | [6] 0.081 | [7] 0.099 | [8] 0.207 | [9] 0.112 | [10] -0.013

RCOR1 (UniProt Q9UKL0)
inactive: [1] 0.035 | [2] -0.104 | [3] -0.03 | [4] -0.133 | [5] 0.189 | [6] 0.082 | [7] 0.007 | [8] 0.016 | [9] -0.043 | [10] -0.103

RBM17 (UniProt Q96I25)
Sequence of UniProt Q96I25 (Q96I25 whole entry, looked up): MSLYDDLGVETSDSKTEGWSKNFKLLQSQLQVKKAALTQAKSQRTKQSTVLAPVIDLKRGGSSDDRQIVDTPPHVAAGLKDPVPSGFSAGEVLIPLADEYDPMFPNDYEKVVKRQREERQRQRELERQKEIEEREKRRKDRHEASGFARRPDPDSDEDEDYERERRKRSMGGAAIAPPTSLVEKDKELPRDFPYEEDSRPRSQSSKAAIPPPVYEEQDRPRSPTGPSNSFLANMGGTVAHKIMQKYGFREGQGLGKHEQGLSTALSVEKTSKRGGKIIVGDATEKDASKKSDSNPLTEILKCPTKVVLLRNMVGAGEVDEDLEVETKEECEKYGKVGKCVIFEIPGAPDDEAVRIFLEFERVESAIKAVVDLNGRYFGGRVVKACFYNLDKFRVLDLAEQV
inactive: [1] 0.021 | [2] 0.037 | [3] 0.003 | [4] -0.07 | [5] 0.08 | [6] 0.092 | [7] 0.056 | [8] 0.036 | [9] 0.027 | [10] -0.127
